# In PubChem BioAssay (NCI):
# Compounds without any hit were thinned out: in the full panel of roughly 83,000, 20% have a hit.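 Negative percent growth values reflect cell death: -40 means 40% of the cells present at the start died, and -100 means all died.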 Activity calls are given as the source filed them. The calls were made as follows: active = growth percent below 10; inactive = the rest.
# Test system: SK-MEL-2 melanoma
# Test: NCI-60 one-dose screen, 48 h (100 = growth as untreated, 0 = no growth, -100 = all killed)
# Settings: 10 µM unless noted
row,Structure (SMILES),growth
1,Cc1ccc2sc3c(NCCCNCCO)nc4ccccc4c3c(=O)c2c1,90.8% (inactive)
2,NCCOc1ncccc1/C=C1\c2ccccc2-c2ccc(F)cc21,112% (inactive)
3,CNCCNc1nc2ccccc2c2c(=O)c3cc(OC)ccc3sc12,75.2% (inactive)
4,CC(C)c1ccc(S(=O)(=O)NC(=O)NC2CCCC2)cc1,110% (inactive)
5,COc1cc(/C=C2\CN(C)C/C(=C\c3cc(CN4CCCC4)c(O)c(OC)c3)C2=O)cc(CN2CCCC2)c1O,92.1% (inactive)
6,Nc1ccccc1-c1ccc(-c2ccc(Cl)cc2)c2c1[nH]c1ccccc12,79.6% (inactive)
7,O=C(Cn1cc(COc2ncnc3c2cnn3-c2ccccc2)nn1)Nc1ccccn1,101% (inactive)
8,NCCOc1ccccc1/C=C1\c2ccccc2-c2ccc([N+](=O)[O-])cc21,78.3% (inactive)
9,COc1cc(/C(C#N)=C/c2nc3c(N4CCOCC4)nc(Cl)nc3n2C)cc(OC)c1OC,57.3% (inactive)
10,Cc1ccc2cccc(Oc3ccc(Nc4ncnc5onc(-c6ccccc6)c45)cc3)c2n1,94% (inactive)
11,COC(=O)/C(CCC=C(C)C)=C1\[C@@H](OC(C)=O)C[C@@]2(C)[C@H]1C[C@@H](O)[C@H]1[C@@]3(C)CC[C@H](NCc4ccccc4)[C@@H](C)[C@@H]3CC[C@@]12C,94.4% (inactive)
12,COc1cc(/C=C/C(=O)c2ccc(Cl)cc2)cc(CN2CCCCC2)c1O,108% (inactive)
13,O=C(/C=C/c1ccc(Cl)cc1)c1ccc(Nc2nc(NCCO)nc(Nc3ccc(Cl)cc3)n2)cc1,96% (inactive)
